Experimental data reported in PubChem BioAssay (Tox21).
Results filed as inconclusive are left out. Activity calls are given as the source filed them. Unless noted, calls follow the shape of the dose curve; as a rule, active = well fitted curve in the direction sought with a large enough effect in the repeat runs; inconclusive = weak or mixed curves; inactive = no such curve, though single readings can be large; an effect the other way counts as inactive or inconclusive.

How the values were obtained:
[1] = target: Retinoic acid receptor RXR-alpha (Homo sapiens) (UniProt P19793); experiment: qHTS assay to identify small molecule agonists of the RXR signaling pathway (AID 1159527; calls by dose curve; also: nearly all actives have a fitted effect of over 35% in size)
Summary of the method: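 Read-out: beta-lactamase FRET ratio (405 nm excitation, 460 and 530 nm emission) after 2 hr substrate loading at room temperature. Cells were RXR-alpha-UAS-bla HEK 293T treated with compounds for 16 hr in 2% charcoal-stripped FBS medium.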

[2] = qHTS assay to identify small molecule agonists of the RXR signaling pathway - cell viability counter screen (AID 1159529); also: series mostly up to about 77 µM; nearly all actives have a fitted effect of over 50% in size
Summary of the method: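 HEK 293T RXRa-bla cells, 2% CS-FBS; 5 h settle; cpd 16 h 37 C, 5% CO2; CellTiter-Glo 30 min RT, luminescence. Tetraoctyl ammonium bromide as positive control.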

[3] = qHTS assay to identify small molecule antagonists of the retinoid acid receptor (RAR) signaling pathway - cell viability counter screen (AID 1159551); also: nearly all actives have a fitted effect of over 35% in size
Summary of the method: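 Following overnight attachment, C3RL4 reporter cells received DMSO-dissolved compounds and then retinol (1 uM final). Six hours later at 37 C, ATP content was measured by CellTiter-Glo luminescence.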

[4] = qHTS assay to identify small molecule antagonists of the retinoic acid receptor (RAR) signaling pathway (AID 1159552; also: nearly all actives have a fitted effect of over 50% in size)
Summary of the method: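 Cells of the C3RL4 line were seeded, incubated overnight, then dosed with compounds in DMSO followed immediately by retinol (1 uM final). Six hours later luciferase detection reagent went in; signal was measured after 30 min at RT.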

[5] = qHTS assay to identify small molecule agonists of the retinoic acid receptor (RAR) signaling pathway (AID 1159553)
Summary of the method: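 Cell line C3RL4, RARE luciferase reporter. Treatment: compounds in DMSO, 6 hr, 37 C, 5% CO2, after overnight plating. Detection: luminescence, 30 min RT after reagent.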

[6] = qHTS assay to identify small molecule antagonists of the estrogen related receptor signaling pathway with the pleiotropic PPARgamma coactivator (PGC) cell viability counter screen (AID 1224822;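 also: series mostly up to about 46 µM; viability read after 17.5 h compound exposure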)
Summary of the method: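 qHTS format, DMSO compound stocks pin-transferred onto PGC/ERR cells 6 h after plating; 17.5 h exposure at 37 C, then CellTiter-Fluor fluorescence.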

[7] = qHTS assay to identify small molecule antagonists of the estrogen related receptor (ERR) signaling pathway from Tox21 library - cell viability counter screen (AID 1224834); also: nearly all actives have a fitted effect of over 30% in size
Summary of the method: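 Viability readout (CellTiter-Fluor fluorescence, 30 min at 37 C) multiplexed with the ERR assay; cells treated 17.5 h at 37 C with compounds delivered in DMSO.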

[8] = qHTS assay to identify small molecule agonists of the constitutive androstane receptor (CAR) signaling pathway - cell viability counter screen (AID 1224836); also: series mostly up to about 92 µM; nearly all actives have a fitted effect of over 45% in size
Summary of the method: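 HepG2-CYP2B6-hCAR, 2500 cells/well, 4 h pre-incubation; cpd 15 conc + PK11195 0.75 uM final; 23 h, 37 C/5% CO2; CellTiter-Fluor, fluorescence.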

[9] = qHTS assay to identify small molecule antagonists of the constitutive androstane receptor (CAR) signaling pathway - cell viability counter screen (AID 1224837); also: series mostly up to about 92 µM; nearly all actives have a fitted effect of over 45% in size
Summary of the method: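 Fluorescence from CellTiter-Fluor served as the viability signal. Human hepatoma HepG2 cells stably bearing hCAR and CYP2B6-2.2kb received compound plus CITCO (50 nM final) for 23 hr.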

[10] = target: Nuclear receptor subfamily 1 group I member 3 (Homo sapiens) (UniProt Q14994); experiment: qHTS assay to identify small molecule antagonists of the constitutive androstane receptor (CAR) signaling pathway (AID 1224838);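 also: HepG2 cells stably expressing hCAR with CYP2B6 luciferase reporter stimulated by CITCO; nearly all actives have a fitted effect of over 40% in size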
Summary of the method: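 Quantitative HTS in double-stable HepG2-CYP2B6-hCAR cells. After 4 h plating, cells get compound (15 concentrations) and CITCO at 50 nM final, incubate 24 h at 37 C, then ONE-Glo luminescence is read.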

[11] = target: Nuclear receptor subfamily 1 group I member 3 (Homo sapiens) (UniProt Q14994); experiment: qHTS assay to identify small molecule agonists of the constitutive androstane receptor (CAR) signaling pathway (AID 1224839);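 also: HepG2 cells stably carrying human CAR and a CYP2B6 luciferase reporter; series mostly up to about 92 µM; nearly all actives have a fitted effect of over 15% in size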
Summary of the method: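 HepG2-CYP2B6-hCAR cells, 2500/well, 4 h pre-incubation; compounds 15 conc.; PK11195 0.75 uM final; 24 h, 37 C/5% CO2; ONE-Glo luciferase read.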

[12] = qHTS assay to identify small molecule antagonists of the estrogen related receptor signaling pathway with the pleiotropic PPARgamma coactivator (PGC) from Tox21 10K library - cell viability counter screen (AID 1224840; active = well fitted cell-killing curve with a large enough effect in the repeat runs, not every such curve was filed as active; also: nearly all actives have a fitted effect of over 40% in size)
Summary of the method: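 Compounds in DMSO, alongside positive and negative controls, were pinned onto PGC/ERR cells (2,000 per well). Exposure lasted 17.5 hours at 37 C, followed by a 30-minute CellTiter-Fluor incubation and fluorescence reading.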

[13] = target: Luciferin 4-monooxygenase (Photinus pyralis) (UniProt P08659); experiment: qHTS assay to identify small molecule inhibitors of firefly luciferase (AID 1224835); also: series mostly up to about 120 µM; nearly all actives have a fitted effect of over 25% in size
Summary of the method: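 Inhibition of purified Photinus luciferase is measured by luminescence. Substrate levels (D-luciferin, ATP) sit at their KM values. Each compound is tested in a concentration series.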

[14] = qHTS assay to identify small molecule antagonists of the estrogen related receptor signaling pathway with the pleiotropic PPARgamma coactivator (PGC) from Tox21 10K library (AID 1224841; call rule not given here; also: series mostly up to about 92 µM; actives are mostly falling curves and most rising ones were filed inactive; nearly all actives have a fitted effect of over 50% in size)
Summary of the method: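 Compound exposure ran 18 hours at 37 C in PGC/ERR cells (2,000/well) that had first rested 6 hours in a 37 C/5% CO2 incubator. Luciferase activity was then detected with One-Glo after a 30-minute room-temperature step.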

[15] = qHTS assay to identify small molecule antagonists of the estrogen related receptor (ERR) signaling pathway (AID 1224819;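 also: luminescence from an ERR-driven luciferase reporter measured with One-Glo reagent; series mostly up to about 46 µM; nearly all actives have a fitted effect of over 50% in size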)
Summary of the method: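 LOPAC library screened for antagonism as reduced One-Glo luminescence in ERR reporter cells (2,000/well). Compounds were added after 6 h pre-incubation and left 18 h at 37C; reading followed a 30 min room-temperature reagent step.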

[16] = qHTS assay to identify small molecule agonists of the estrogen related receptor (ERR) signaling pathway (AID 1224820)
Summary of the method: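 Cells: ERR line from NTP, 2,000/well. Pre-incubation 6 h, 37 C/5% CO2. Compound (DMSO) pin transfer, 18 h 37 C. One-Glo, 30 min RT, luminescence.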

[17] = tested on: estrogen-related receptor alpha (ERRalpha) with PGC-1alpha coactivator, human; experiment: qHTS assay to identify small molecule antagonists of the estrogen related receptor signaling pathway with the pleiotropic PPARgamma coactivator (PGC) (AID 1224821; calls by dose curve)
Summary of the method: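 Luminescent read-out (One-Glo, 30 min at room temperature) following 18 h treatment of PGC/ERR cells at 37 C with compounds delivered in DMSO. Cells had settled 6 h at 37 C/5% CO2 before dosing.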

[18] = qHTS assay to identify small molecule agonists of the estrogen related receptor signaling pathway with the pleiotropic PPARgamma coactivator (PGC) (AID 1224823)
Summary of the method: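 Steps: plate PGC/ERR cells at 2,000 cells/well; incubate 6 h, 37 C/5% CO2; pin-transfer compounds (DMSO); incubate 18 h, 37 C; add One-Glo; 30 min RT; read luminescence.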

[19] = qHTS assay to identify small molecule agonists of the estrogen related receptor signaling pathway with the pleiotropic PPARgamma coactivator (PGC) from Tox21 10K library (AID 1224842); also: nearly all actives have a fitted effect of over 15% in size
Summary of the method: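 Luminescence from One-Glo (30 min, room temperature) measured after PGC/ERR cells had 18 h at 37 C with pinned compound (23 nL in DMSO). Cells had been seeded at 2,000 per well and pre-incubated 6 h.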
% is scaled to controls: 0 for no effect and ±100 for the full control effect.

Nuclear receptor subfamily 1 group I member 3 (Homo sapiens), sequence (Q14994 whole entry, looked up): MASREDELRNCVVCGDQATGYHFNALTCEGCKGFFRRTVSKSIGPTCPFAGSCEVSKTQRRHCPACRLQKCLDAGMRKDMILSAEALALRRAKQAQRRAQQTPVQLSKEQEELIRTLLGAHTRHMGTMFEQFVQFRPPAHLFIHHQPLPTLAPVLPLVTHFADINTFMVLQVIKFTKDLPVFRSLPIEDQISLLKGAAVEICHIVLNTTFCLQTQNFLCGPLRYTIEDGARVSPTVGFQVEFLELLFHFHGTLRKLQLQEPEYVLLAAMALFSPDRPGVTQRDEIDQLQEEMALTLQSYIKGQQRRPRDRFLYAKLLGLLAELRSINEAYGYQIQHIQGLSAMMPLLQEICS
Retinoic acid receptor RXR-alpha (Homo sapiens), sequence (P19793 whole entry, looked up): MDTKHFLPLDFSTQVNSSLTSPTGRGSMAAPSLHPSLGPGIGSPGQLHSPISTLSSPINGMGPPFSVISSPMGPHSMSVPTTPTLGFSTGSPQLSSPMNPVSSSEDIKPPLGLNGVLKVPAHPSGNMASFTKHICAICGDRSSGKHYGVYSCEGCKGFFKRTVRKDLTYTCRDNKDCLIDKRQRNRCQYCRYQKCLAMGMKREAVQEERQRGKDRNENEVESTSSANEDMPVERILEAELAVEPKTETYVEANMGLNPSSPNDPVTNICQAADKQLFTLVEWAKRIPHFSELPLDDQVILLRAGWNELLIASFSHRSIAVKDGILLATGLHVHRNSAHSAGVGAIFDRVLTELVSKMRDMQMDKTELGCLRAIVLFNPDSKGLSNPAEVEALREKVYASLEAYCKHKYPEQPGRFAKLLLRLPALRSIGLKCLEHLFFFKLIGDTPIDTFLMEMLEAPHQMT
Luciferin 4-monooxygenase (Photinus pyralis), sequence (P08659 whole entry, looked up): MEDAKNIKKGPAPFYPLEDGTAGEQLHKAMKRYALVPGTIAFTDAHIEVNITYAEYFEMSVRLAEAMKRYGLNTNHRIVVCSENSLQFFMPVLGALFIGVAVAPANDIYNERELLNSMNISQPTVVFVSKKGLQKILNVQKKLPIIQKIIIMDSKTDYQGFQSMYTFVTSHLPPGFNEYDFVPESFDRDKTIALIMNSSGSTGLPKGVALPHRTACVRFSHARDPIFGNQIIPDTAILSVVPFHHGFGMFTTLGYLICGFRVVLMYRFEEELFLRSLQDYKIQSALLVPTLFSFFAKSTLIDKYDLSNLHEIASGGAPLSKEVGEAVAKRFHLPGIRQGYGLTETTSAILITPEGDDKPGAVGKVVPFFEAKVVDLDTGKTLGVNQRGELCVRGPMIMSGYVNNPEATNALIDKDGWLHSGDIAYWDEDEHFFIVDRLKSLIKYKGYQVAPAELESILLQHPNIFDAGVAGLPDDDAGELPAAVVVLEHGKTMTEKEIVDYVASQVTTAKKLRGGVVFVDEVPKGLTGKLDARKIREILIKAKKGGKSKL

CCN(Cc1ccncc1)C(=O)C(CO)c1ccccc1 (centres undefined)
inactive: Potency [1] | Potency [2] | outcome [3] | Potency [4] | Potency [5] | outcome [6] | Potency [7] | Potency [8] | Potency [9] | Potency [10] | Potency [11] | Potency [12]

O=C1OC(=O)C2CCCCC12 (centres undefined)
inactive: Potency [1] | Potency [2] | outcome [3] | Potency [4] | Potency [5] | Potency [7] | Potency [13] | Potency [8] | Potency [9] | Potency [10] | Potency [11] | Potency [12] | Potency [14]

O=C(O)CN(CCOCCOCCN(CC(=O)O)CC(=O)O)CC(=O)O
inactive: activation [1] 10% [at 0.29 µM] | activity change, negative = cytotoxicity [2] -0.722% [at 0.29 µM] | activity change, negative = cytotoxicity [3] 0.187% [at 0.349 µM] | activity, negative = inhibition [4] 12.3% [at 0.349 µM] | activation [5] 2.01% [at 0.756 µM] | outcome [15] | outcome [16] | outcome [17] | outcome [6] | outcome [18] | viability change, negative = cytotoxic [7] 1.46% [at 0.349 µM] | activity change, negative = inhibition [13] 0.561% [at 0.435 µM] | viability change, negative = cytotoxic [8] -0.739% [at 0.349 µM] | activity change, negative = cytotoxicity [9] 4% [at 0.349 µM] | viability change, negative = cytotoxic [12] -9.4% [at 0.349 µM] | activity, negative = inhibition [14] 5.6% [at 0.349 µM] | activation [19] -0.694% [at 0.349 µM]

CC(C)(CC(=O)O)C(=O)O
inactive: Potency [1] | Potency [2] | outcome [3] | Potency [4] | Potency [5] | Potency [7] | Potency [13] | Potency [8] | Potency [9] | Potency [10] | Potency [11] | Potency [12] | Potency [14] | outcome [19]

N[C@H](C(=O)O)c1ccc(O)cc1
inactive: Potency [1] | Potency [2] | activity change, negative = cytotoxicity [3] 1.22% [at 19 µM] | activity, negative = inhibition [4] -7.38% [at 19 µM] | Potency [5] | viability change, negative = cytotoxic [7] -0.517% [at 19 µM] | activity change, negative = inhibition [13] -0.257% [at 23.6 µM] | viability change, negative = cytotoxic [8] -1.44% [at 19 µM] | activity change, negative = cytotoxicity [9] 4.98% [at 19 µM] | activity, negative = inhibition [10] -5.61% [at 19 µM] | activation [11] -0.259% [at 19 µM] | viability change, negative = cytotoxic [12] -4.51% [at 19 µM] | activity, negative = inhibition [14] 1.15% [at 19 µM]

O=C(O)CNC(=O)c1ccc([N+](=O)[O-])cc1
inactive: Potency [1] | Potency [2] | outcome [3] | Potency [4] | Potency [5] | Potency [7] | Potency [13] | Potency [8] | Potency [9] | Potency [10] | Potency [11] | Potency [12] | Potency [14] | outcome [19]

Cc1cc2c(cc1S(N)(=O)=O)S(=O)(=O)CCC2
inactive: Potency [1] | Potency [2] | outcome [3] | Potency [4] | Potency [5] | Potency [7] | Potency [13] | Potency [8] | Potency [9] | Potency [10] | Potency [11] | Potency [12] | Potency [14]

CCCC(=O)O[C@]1(C(=O)CO)CC[C@H]2[C@@H]3CCC4=CC(=O)CC[C@]4(C)[C@H]3[C@@H](O)C[C@@]21C
inactive: Potency [1] | Potency [2] | outcome [3] | Potency [4] | Potency [5] | Potency [7] | Potency [13] | Potency [8] | Potency [9] | Potency [10] | Potency [11] | Potency [12] | Potency [14] | outcome [19]

CC(=O)CC(C)C
inactive: Potency [1] | Potency [2] | outcome [3] | Potency [4] | Potency [5] | Potency [7] | Potency [13] | Potency [8] | Potency [9] | Potency [10] | Potency [11] | Potency [12] | Potency [14] | outcome [19]
